According to PubChem BioAssay (NCI):
The panel holds about 83,000 compounds, 20% with a hit somewhere; the sample as a whole holds those more often.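 Method: cells in 96-well plates; compound added at one concentration; 48 h incubation; percent growth measured; values under 10 scored active.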 The source made the active and inactive calls.

Legend:
Assay in all cases: NCI-60 one-dose screen, 48 h (100 = growth as untreated, 0 = no growth, -100 = all killed)
Conditions in all cases: 10 µM
NCI-H23 lung = system: NCI-H23 lung
NCI-H226 lung = system: NCI-H226 lung
NCI-H322M lung = system: NCI-H322M lung
HOP-62 NSCLC = system: HOP-62 NSCLC
NCI-H460 lung = system: NCI-H460 lung
HOP-92 NSCLC = system: HOP-92 NSCLC
NCI-H522 lung = system: NCI-H522 lung
A549/ATCC NSCLC = system: A549/ATCC NSCLC
786-0 renal = system: 786-0 renal
COLO 205 colon = system: COLO 205 colon

Measured: growth

Nc1nc(SCC#CCCl)c2[nH]cnc2n1
inactive: NCI-H23 lung 66.2% | NCI-H226 lung 65.1% | NCI-H322M lung 62.7% | HOP-62 NSCLC 94.2% | NCI-H460 lung 29% | HOP-92 NSCLC 39.9% | NCI-H522 lung 20.1% | A549/ATCC NSCLC 54.5% | 786-0 renal 41.5%

OC(CNC1CCCC1)Cn1c2ccccc2c2ccccc21 (stereo not drawn)
inactive: NCI-H23 lung 31% | NCI-H226 lung 99.5% | NCI-H322M lung 51% | HOP-62 NSCLC 50.1% | HOP-92 NSCLC 26.2% | NCI-H522 lung 27.7% | A549/ATCC NSCLC 11.1%
active: NCI-H460 lung 8.53% | 786-0 renal 9.8%

Cc1ccc(S(=O)(=O)N2CCc3ccccc3CC2)cc1
inactive: NCI-H23 lung 54.5% | NCI-H226 lung 54.3% | NCI-H322M lung 99% | HOP-62 NSCLC 97.9% | NCI-H460 lung 90.8% | HOP-92 NSCLC 71.9% | NCI-H522 lung 74.1% | A549/ATCC NSCLC 72.1% | 786-0 renal 79.3%

Cc1ccc(-c2cc(C(=O)Nc3ccc(S(=O)(=O)N4CCCCC4)cc3)[nH]n2)c(O)c1
inactive: NCI-H23 lung 55.4% | NCI-H226 lung 76.5% | NCI-H322M lung 89.3% | HOP-62 NSCLC 90.7% | NCI-H460 lung 51.6% | HOP-92 NSCLC 56.1% | NCI-H522 lung 72.1% | A549/ATCC NSCLC 52.2% | 786-0 renal 62.3%

CC(=O)[C@H]1CC[C@H]2[C@@H]3CC[C@@H]4CC=C(C=O)C[C@]4(C)[C@H]3CC[C@]12C
inactive: NCI-H23 lung 92.7% | NCI-H226 lung 99.4% | NCI-H322M lung 97.6% | HOP-62 NSCLC 122% | NCI-H460 lung 103% | HOP-92 NSCLC 68.1% | NCI-H522 lung 82.5% | A549/ATCC NSCLC 92.4% | 786-0 renal 93.2%

CCN1CCOC1C(C)C (stereo not drawn)
inactive: NCI-H23 lung 102% | NCI-H226 lung 109% | NCI-H322M lung 103% | HOP-62 NSCLC 99.5% | NCI-H460 lung 107% | HOP-92 NSCLC 114% | NCI-H522 lung 97.1% | A549/ATCC NSCLC 101% | 786-0 renal 94.2%

CC1(CO)CCCC12OCCO2 (stereo not drawn)
inactive: NCI-H23 lung 106% | NCI-H226 lung 99.7% | NCI-H322M lung 107% | HOP-62 NSCLC 100% | NCI-H460 lung 105% | HOP-92 NSCLC 120% | NCI-H522 lung 93% | A549/ATCC NSCLC 101% | 786-0 renal 102%

O=C(Nc1cccc(C(F)(F)F)c1)C(Cl)Cl
inactive: NCI-H23 lung 94.1% | NCI-H226 lung 101% | NCI-H322M lung 87.5% | HOP-62 NSCLC 96.5% | NCI-H460 lung 102% | HOP-92 NSCLC 81.7% | NCI-H522 lung 98.2% | A549/ATCC NSCLC 98% | 786-0 renal 101% | COLO 205 colon 101%

COc1ccc(C(=O)c2sc3nc(-c4cccs4)ccc3c2N)cc1OC
inactive: NCI-H23 lung 74.3% | NCI-H226 lung 73% | NCI-H322M lung 85% | HOP-62 NSCLC 70.6% | NCI-H460 lung 36.1% | NCI-H522 lung 24% | A549/ATCC NSCLC 35.8% | 786-0 renal 70.7% | COLO 205 colon 40.9%
active: HOP-92 NSCLC -0.708%

CCCCCCCCCCCCCCCC(=O)N1CCN(C)CC1
inactive: NCI-H23 lung 85.1% | NCI-H226 lung 106% | NCI-H322M lung 71.3% | HOP-62 NSCLC 89% | NCI-H460 lung 68.6% | HOP-92 NSCLC 31.7% | NCI-H522 lung 17.1% | A549/ATCC NSCLC 95.5% | 786-0 renal 86% | COLO 205 colon 68.6%

Cc1ccc(-n2nnc3c(sc4ccccc43)c2=O)cc1
inactive: NCI-H23 lung 70.3% | NCI-H226 lung 46.9% | NCI-H322M lung 38.8% | HOP-62 NSCLC 31.6% | NCI-H460 lung 18.3% | NCI-H522 lung 58.6% | A549/ATCC NSCLC 35.3% | 786-0 renal 24.4% | COLO 205 colon 44%
active: HOP-92 NSCLC 6.27%

N#CC1C=Cc2c(ccc3ccccc23)N1C(=O)c1ccccc1 (stereo not drawn)
inactive: NCI-H23 lung 29.8% | NCI-H226 lung 12.9% | NCI-H322M lung 22.6% | HOP-62 NSCLC 50% | HOP-92 NSCLC 50.6% | A549/ATCC NSCLC 26.9% | 786-0 renal 34%
active: NCI-H460 lung 1.38% | NCI-H522 lung 9.32% | COLO 205 colon -39.8%

CCOc1nc(-c2ccccc2)cc2c(O)c(C(=O)NC(C)C)[nH]c(=O)c12
inactive: NCI-H23 lung 97% | NCI-H226 lung 105% | NCI-H322M lung 120% | HOP-62 NSCLC 99.7% | NCI-H460 lung 105% | HOP-92 NSCLC 58.2% | NCI-H522 lung 88.3% | A549/ATCC NSCLC 104% | 786-0 renal 112% | COLO 205 colon 118%

O=c1c2cccc3c(Nc4ccc(Br)cn4)ccc(c32)c2nc3ccccc3n12
inactive: NCI-H23 lung 81.3% | NCI-H226 lung 93.2% | NCI-H322M lung 77.9% | HOP-62 NSCLC 87.6% | NCI-H460 lung 86.6% | HOP-92 NSCLC 62.4% | NCI-H522 lung 89.4% | A549/ATCC NSCLC 106% | 786-0 renal 96.9% | COLO 205 colon 88.2%

CC(=O)OC1Oc2ccccc2-c2oc(=O)c(-c3cc(=O)oc4cc(O)ccc34)cc21 (stereo not drawn)
inactive: NCI-H23 lung 80.8% | NCI-H226 lung 91.5% | NCI-H322M lung 89.2% | HOP-62 NSCLC 93.8% | NCI-H460 lung 93.8% | HOP-92 NSCLC 44.8% | NCI-H522 lung 69.6% | A549/ATCC NSCLC 84.3% | 786-0 renal 80.4% | COLO 205 colon 101%

CCOC(=O)CNC(=O)Nc1ccc(Oc2ccc(NC(=O)NCC(=O)OCC)cc2)cc1
inactive: NCI-H23 lung 104% | NCI-H226 lung 98.8% | NCI-H322M lung 96.3% | HOP-62 NSCLC 96.1% | NCI-H460 lung 101% | HOP-92 NSCLC 92.2% | NCI-H522 lung 96.2% | A549/ATCC NSCLC 90.6% | 786-0 renal 105% | COLO 205 colon 105%

COc1cc(CSc2nc3ccc(C)cc3c(=O)n2-c2ccccc2)cc(OC)c1OC
active: NCI-H522 lung 8.32% | COLO 205 colon -24.2%
inactive: NCI-H23 lung 22% | NCI-H226 lung 48.3% | NCI-H322M lung 47.4% | HOP-62 NSCLC 37.8% | NCI-H460 lung 20.2% | HOP-92 NSCLC 67.9% | A549/ATCC NSCLC 39.3% | 786-0 renal 37.6%

COc1c(-c2c3sc(=O)[nH]c3nc3c2c(=O)[nH]n3C(C)C)cc2c(c1OC)OCO2
inactive: NCI-H23 lung 100% | NCI-H226 lung 85.8% | NCI-H322M lung 92.2% | HOP-62 NSCLC 94.5% | NCI-H460 lung 107% | HOP-92 NSCLC 72.2% | NCI-H522 lung 86% | A549/ATCC NSCLC 95.8% | 786-0 renal 86.5% | COLO 205 colon 117%

COc1ccc(-c2csc(NC(=O)CO[N+](=O)[O-])n2)cc1
active: NCI-H522 lung -39.7%
inactive: NCI-H23 lung 93.4% | NCI-H226 lung 102% | NCI-H322M lung 96.1% | HOP-62 NSCLC 101% | NCI-H460 lung 94.1% | HOP-92 NSCLC 118% | A549/ATCC NSCLC 84.9% | 786-0 renal 113% | COLO 205 colon 89.1%

COc1ccc(NC(=O)c2sc3nc4c(cc3c2N)C(O)CCC4)cc1 (stereo not drawn)
inactive: NCI-H23 lung 98.5% | NCI-H226 lung 101% | NCI-H322M lung 30.6% | HOP-62 NSCLC 117% | NCI-H460 lung 48.3% | HOP-92 NSCLC 85.2% | NCI-H522 lung 99.8% | A549/ATCC NSCLC 70% | 786-0 renal 94.8% | COLO 205 colon 110%

CCC(O)c1ccc(Br)cc1NC(=O)c1cccc(Cl)c1 (stereo not drawn)
active: NCI-H226 lung -1.35% | NCI-H460 lung 3.22% | A549/ATCC NSCLC 4.24%
inactive: NCI-H23 lung 28% | NCI-H322M lung 29.4% | HOP-62 NSCLC 28% | HOP-92 NSCLC 48.6% | NCI-H522 lung 24.2% | 786-0 renal 18.1% | COLO 205 colon 93.9%

CCCCn1c(=O)[nH]c(N)c(C(c2ccc(Cl)cc2)c2c(N)[nH]c(=O)n(CCCC)c2=O)c1=O
inactive: NCI-H23 lung 53.9% | NCI-H226 lung 58.7% | NCI-H322M lung 63.6% | HOP-62 NSCLC 59.1% | NCI-H460 lung 32% | HOP-92 NSCLC 54.7% | NCI-H522 lung 37.9% | A549/ATCC NSCLC 40.2% | 786-0 renal 41% | COLO 205 colon 43.9%

CC1=CC2OC34COC3CC(OC(=O)C(F)(F)F)C4(C)C2(C)CC1 (stereo not drawn)
inactive: NCI-H23 lung 110% | NCI-H226 lung 98.7% | NCI-H322M lung 96.1% | HOP-62 NSCLC 97.4% | NCI-H460 lung 104% | HOP-92 NSCLC 104% | NCI-H522 lung 103% | A549/ATCC NSCLC 97.8% | 786-0 renal 101% | COLO 205 colon 99.7%

CCOC(=O)[C@@H]1[C@H](c2ccccc2)[C@H]([N+](=O)[O-])[C@H](c2cn(-c3ccccc3)nc2C)N1Cc1ccccc1
inactive: NCI-H23 lung 88.6% | NCI-H226 lung 66.6% | NCI-H322M lung 104% | HOP-62 NSCLC 64.2% | NCI-H460 lung 41.9% | HOP-92 NSCLC 69.8% | NCI-H522 lung 80.6% | A549/ATCC NSCLC 66.2% | 786-0 renal 74.5% | COLO 205 colon 64.7%

COc1ccc(C(C)=O)cc1N1C(=O)C2C(C1=O)C1(c3ccccc3)C(=O)C2(c2ccccc2)C(c2ccc(C)cc2)=C1c1ccc(C)cc1 (stereo not drawn)
active: NCI-H460 lung 4.54% | A549/ATCC NSCLC 6.68%
inactive: NCI-H23 lung 42.8% | NCI-H226 lung 32.9% | NCI-H322M lung 27.6% | HOP-62 NSCLC 33.4% | HOP-92 NSCLC 49.6% | NCI-H522 lung 21.2% | 786-0 renal 22.1% | COLO 205 colon 23.4%

O=NN(CCCl)C(=O)NCc1ccc(-c2ccc(CNC(=O)N(CCCl)N=O)cc2)cc1
inactive: NCI-H23 lung 103% | NCI-H226 lung 96.7% | NCI-H322M lung 86.2% | HOP-62 NSCLC 91.5% | NCI-H460 lung 97.8% | HOP-92 NSCLC 96.5% | NCI-H522 lung 81.7% | A549/ATCC NSCLC 87.1% | 786-0 renal 94.8% | COLO 205 colon 104%

O=C1CC[C@@H](C(=O)N[C@H]2CSSC[C@@H](C(=O)N/C=C/c3ccc(O)cc3)NC(=O)[C@H](Cc3ccccc3)NC(=O)[C@@H]3CCCN3C(=O)[C@@H]3CCCN3C2=O)N1
inactive: NCI-H23 lung 96.5% | NCI-H226 lung 93.5% | NCI-H322M lung 108% | HOP-62 NSCLC 78.2% | NCI-H460 lung 102% | HOP-92 NSCLC 99.2% | NCI-H522 lung 87.4% | A549/ATCC NSCLC 85.2% | 786-0 renal 118% | COLO 205 colon 102%

[O-]c1c[n+](-c2ccc(Cl)cc2)no1
inactive: NCI-H23 lung 106% | NCI-H226 lung 103% | NCI-H322M lung 94.1% | HOP-62 NSCLC 91.3% | NCI-H460 lung 101% | HOP-92 NSCLC 83.8% | NCI-H522 lung 122% | A549/ATCC NSCLC 108% | 786-0 renal 108% | COLO 205 colon 103%
